Each structure is given as a SMILES string. This is part of a sample that, as a whole, favours compounds with a hit. Of some 83,000 tested, about 20% had one in any assay.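 48-hour exposure, single concentration, 96-well plates; percent growth endpoint where 0 means no net growth. Active: below 10.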 Unmarked numbers belong to inactive results. Activity calls are given as the source filed them.

From PubChem BioAssay (NCI) come the findings set out here.

Test systems include NCI-H23 lung; NCI-H226 lung; NCI-H322M lung; HOP-62 NSCLC; NCI-H460 lung; HOP-92 NSCLC; NCI-H522 lung; A549/ATCC NSCLC; 786-0 renal; COLO 205 colon.
Holding throughout (experiment): NCI-60 one-dose screen, 48 h (100 = growth as untreated, 0 = no growth, -100 = all killed)
Holding throughout (settings): 10 µM unless noted

For the molecule `COc1cc(C(=O)/C=C/c2c(C)n([O-])c3ccc(C)cc3[n+]2=O)cc(OC)c1OC`, the growth is 42.2% in the assay with NCI-H23 lung; 72.7% with NCI-H226 lung; 97.9% in the assay with NCI-H322M lung; 102% with HOP-62 NSCLC; 88.4% with NCI-H460 lung; 64.5% in the assay with HOP-92 NSCLC. Besides, the growth with NCI-H522 lung is -81.8% (active); in the assay on A549/ATCC NSCLC, 85.8%; with 786-0 renal it was 74%; with COLO 205 colon it was -36.6% (active).

As to `O=C(CN1CCN(c2cc3c(cc2F)c(=O)c(C(=O)O)cn3C2CC2)CC1)Nc1nc(-c2ccccc2)cs1`, the growth is 86.4% in the assay on NCI-H23 lung; 77.3% with NCI-H226 lung; 102% in the assay with NCI-H322M lung; 81.1% with HOP-62 NSCLC; 73.3% in the assay on NCI-H460 lung; 70.8% with HOP-92 NSCLC. In addition, the growth in the assay with NCI-H522 lung was 75.5%; in the assay on A549/ATCC NSCLC, 65.2%; in the assay with 786-0 renal, 75.5%; in the assay on COLO 205 colon, 93.3%.

`O=C1Nc2ccc(Br)cc2C12CC(c1ccccc1)=NN2` (stereo not given): the growth with NCI-H23 lung was 58.7%; in the assay on NCI-H226 lung, 57.3%; in the assay on NCI-H322M lung, 35.2%; in the assay with HOP-62 NSCLC, 51.6%; in the assay on NCI-H460 lung, 18.1%; in the assay on HOP-92 NSCLC it was 58.2%. In addition, the growth in the assay on NCI-H522 lung is 20%; with A549/ATCC NSCLC, 31.6%; in the assay with 786-0 renal, 46.8%; with COLO 205 colon, 30.5%.

Take `COc1cc2c(c(OC)c1OC)-c1ccc(N=NC(N)=S)c(=O)cc1[C@@H](NC(C)=O)CC2`: the growth is 1.29% (active) with NCI-H23 lung; 41.8% in the assay with NCI-H226 lung; 36.5% with NCI-H322M lung; 7.96% (active) in the assay on HOP-62 NSCLC; 3.1% (active) in the assay on NCI-H460 lung; 69.6% with HOP-92 NSCLC. Further, the growth in the assay with NCI-H522 lung was -59.8% (active); in the assay on A549/ATCC NSCLC, 15%; in the assay on 786-0 renal it was 9.81% (active); in the assay with COLO 205 colon, -73.6% (active).

Consider `Cn1c2c(Cl)c(Cl)ccc2c2ccn3c(=O)c4ccccc4nc3c21`, for which the growth was 89% in the assay with NCI-H23 lung; 90.8% with NCI-H226 lung; 90.9% in the assay with NCI-H322M lung; 68% with HOP-62 NSCLC; 104% with NCI-H460 lung; 92.7% with HOP-92 NSCLC. Moreover, the growth is 84.8% in the assay on NCI-H522 lung, 108% in the assay with A549/ATCC NSCLC, 99.2% in the assay on 786-0 renal and 100% with COLO 205 colon.

Take `COc1ccc(C/C(C)=C(\c2ccc(OCCN3CCCCCC3)cc2)c2ccc(OC(=O)C3CCCCC3)cc2)cc1`: the growth in the assay on NCI-H23 lung is 63.5%; in the assay on NCI-H226 lung it was 78.3%; in the assay on NCI-H322M lung, 73.5%; with HOP-62 NSCLC, 74.5%; in the assay with NCI-H460 lung it was 38.1%; in the assay on HOP-92 NSCLC, 19.6%. For the same molecule, the growth was 63.4% with NCI-H522 lung, 65.2% with A549/ATCC NSCLC, 68.9% in the assay on 786-0 renal and 10.5% in the assay on COLO 205 colon.

`C/C(=C(/c1ccc(O)cc1)c1ccc(Cl)cc1)c1ccccc1`: the growth in the assay with NCI-H23 lung is -62.5% (active); with NCI-H226 lung it was -80.4% (active); in the assay with NCI-H322M lung, -95% (active); with HOP-62 NSCLC it was -90.8% (active); with NCI-H460 lung it was -91.2% (active); with HOP-92 NSCLC, -96% (active). Moreover, the growth is -78% (active) in the assay with NCI-H522 lung, -85.8% (active) in the assay with A549/ATCC NSCLC, -89.3% (active) in the assay with 786-0 renal and -82.8% (active) in the assay on COLO 205 colon.

Regarding `O=C(CCCN1CCOCC1)Nc1ccc(Cn2nnc3c2C(=O)c2nnn(Cc4ccc(NC(=O)CCCN5CCOCC5)cc4)c2C3=O)cc1`, the growth with NCI-H23 lung is -6.94% (active); in the assay with NCI-H226 lung, 97.8%; with NCI-H322M lung, 21%; with HOP-62 NSCLC, 73.9%; with NCI-H460 lung, 22.4%; with HOP-92 NSCLC, -20.9% (active). Further, the growth with NCI-H522 lung is -34.9% (active); with A549/ATCC NSCLC, 83.8%; in the assay on 786-0 renal, 101%; in the assay with COLO 205 colon it was -70.5% (active).

As to `COc1ccc(C2Nc3ccccc3-n3cccc32)cc1` (stereo not given), the growth in the assay with NCI-H23 lung is 80.4%; in the assay with NCI-H226 lung, 96.7%; in the assay with NCI-H322M lung, 97%; with HOP-62 NSCLC it was 104%; in the assay on NCI-H460 lung, 102%; in the assay with HOP-92 NSCLC, 74.2%. Besides, the growth is 95.7% in the assay with NCI-H522 lung, 104% in the assay on A549/ATCC NSCLC, 111% in the assay with 786-0 renal and 126% with COLO 205 colon.

Take `CCCCCCCCCCCCNC(=O)[C@H]1CSC(c2ccc(OC)c(F)c2)N1` (stereo not given in full): the growth with NCI-H23 lung is -78.2% (active); in the assay with NCI-H226 lung it was -71.4% (active); in the assay with NCI-H322M lung it was -98.4% (active); with HOP-62 NSCLC it was -81.8% (active); in the assay on NCI-H460 lung, -71.8% (active); in the assay with HOP-92 NSCLC it was -93.8% (active). Moreover, the growth in the assay with NCI-H522 lung was -73.5% (active); in the assay on A549/ATCC NSCLC, -88.5% (active); in the assay on 786-0 renal, -96.6% (active); in the assay on COLO 205 colon, -81.5% (active).

Regarding `Cc1ccc(Nc2nc(N)nc(Nc3ccc4ccccc4c3)n2)cc1`, the growth with NCI-H23 lung was 69.2%; in the assay with NCI-H226 lung it was 89.8%; in the assay with NCI-H322M lung, 52.4%; with HOP-62 NSCLC it was 47%; in the assay on NCI-H460 lung, 14.6%; in the assay with HOP-92 NSCLC it was 21.1%. Further, the growth in the assay on NCI-H522 lung is 6.88% (active); with A549/ATCC NSCLC it was 30.9%; in the assay with 786-0 renal it was 46.6%; in the assay with COLO 205 colon it was 18.7%.

Consider `C=C1CC2(OC1=O)C(=O)N(CCCCCCCN1C(=O)C3(CC(=C)C(=O)O3)c3ccccc31)c1ccccc12` (stereo not given), for which the growth with NCI-H23 lung was 52.6%; in the assay on NCI-H226 lung, 63%; in the assay with NCI-H322M lung it was 87%; with HOP-62 NSCLC, 117%; in the assay on NCI-H460 lung it was 38%; in the assay on HOP-92 NSCLC it was -1.35% (active). Besides, the growth with NCI-H522 lung is -48.1% (active); in the assay on A549/ATCC NSCLC it was 83.7%; with 786-0 renal it was 46.7%; in the assay on COLO 205 colon it was 12.8%.

Take `COc1cc(-c2cc(-c3nc4ccc(Cl)cc4[nH]3)[nH]n2)cc(OC)c1OC`: the growth is 45.5% with NCI-H23 lung; 18.1% with NCI-H226 lung; 51.4% in the assay with NCI-H322M lung; 40.1% in the assay with HOP-62 NSCLC; 60.4% in the assay with NCI-H460 lung; 67.2% with HOP-92 NSCLC. In addition, the growth in the assay with NCI-H522 lung was 45.3%; with A549/ATCC NSCLC, 50%; in the assay on 786-0 renal it was 65.1%; in the assay on COLO 205 colon, 60.5%.
